The text below walks through data of PubChem BioAssay (NCATS).

Results filed as inconclusive are left out. Where a call stands in place of a potency, no number is given. Calls of active or inactive are those of the source. The call rests on the fitted dose curve; in most records, active means well fitted inhibition curve with a large enough effect; inconclusive means small, poorly fitted or top-dose-only effect, or effect the other way; inactive means flat fitted curve, though single readings scatter.
Potency means the concentration at half of the fitted maximal effect.

This test is described as follows: Quantitative high throughput screen for delayed death inhibitors of the malarial parasite plastid, 48 hour incubation (AID 488752). Further: nearly all actives have a fitted effect of over 65% in size. The note with it: Plasmodium falciparum growth; series mostly up to 28.7 µM. From the text: NIH Molecular Libraries Probe Production Network [MLPCN]
NIH Chemical Genomics Center [NCGC]
Assay Provider: David Fidock and Eric Ekland, Columbia University
The goal of this screen is to discover new antimalarial compounds that act by inhibiting the development of the apicoplast in the malarial parasite Plasmodium falciparum. The biochemical processes that make this organelle essential for erythrocytic stage parasites are not well understood. However, antibiotics, such as azithromycin and tetracycline, which target the apicoplast translational machinery, have a potent antimalarial effect.
We have developed a cell-based assay that measures parasite growth based on the expression of an integrated copy of a firefly luciferase reporter. To detect small molecules that cause this 'delayed death' phenotype, erythrocytes infected with the luciferase-expressing parasites were incubated with compounds for either one or two generations, corresponding to 48 and 96 hours, respectively. Compounds that inhibit parasite growth in the second generation, but not the first, should be enriched in antimalarials that target the apicoplast. Growth inhibition is detected by a decrease in luciferase activity
Four microliters of culture medium (RPMI 1640 with 0.5% w/v Albumax (GIBCO), 24 mM sodium bicarbonate and 10 ug/mL gentamycin) were dispensed by a Multi-drop Combi into white solid 1536-well plates (Grenier) and 23 nL compound was added by a pin tool. Four microliters of infected erythrocytes (2% hematocrit, 0.1% parasitemia final concentration) in culture medium were dispensed and the plates incubated for 48 hours at 37 C in 5% CO2. Two microliters of luciferase detection reagent was added and luminescence was detected by a ViewLux (PerkinElmer) reader
For `CC(C)(C)NCC(O)c1ccc(O)c(CO)c1` (configuration not stated), the Potency result is “inactive”.
Take `Cc1ccccc1C(OCCN(C)C)c1ccccc1` (configuration not stated): the Potency result is “inactive”.
Regarding `Cc1cnc(NC(=O)C2=C(O)c3ccccc3S(=O)(=O)N2C)s1`, the Potency entry was “inactive”.
As for `CCN(CC)CCCC(C)Nc1ccnc2cc(Cl)ccc12` (configuration not stated), the figure is 0.165 µM (active); as for `CN1CCN(CCCN2c3ccccc3Sc3ccc(C(F)(F)F)cc32)CC1`, 9.28 µM (active).
As for `CCn1cc(C(=O)O)c(=O)c2cc(F)c(N3CCNC(C)C3)c(F)c21` (configuration not stated), the entry is “inactive”; as for `Clc1cccc(Cl)c1NC1=NCCN1`, “inactive”; as for `CCCC(CCC)C(=O)O`, “inactive”.
For the compound `Cc1[nH]c(=O)c(C#N)cc1-c1ccc2nccn2c1`, the Potency result is “inactive”.
Consider `Nc1ccc(S(=O)(=O)Nc2ccnn2-c2ccccc2)cc1`, for which the Potency result was “inactive”.
In the case of `c1ccc([C@H]2CN3CCSC3=N2)cc1` it was “inactive”; in that of `CC(C)NCC(O)COc1ccc(COCCOC(C)C)cc1` (configuration not stated), “inactive”; in that of `Cc1cn[nH]c1`, “inactive”.
Turning to `Cc1[nH]c(=O)c(C#N)cc1-c1ccncc1`, the Potency result is “inactive”.
As for `NC(=O)c1cnccn1`, the entry is “inactive”; as for `O=NN(CCCl)C(=O)NCCCl`, “inactive”.
For the compound `CNC[C@H](O)c1cccc(O)c1`, the Potency result was “inactive”.
For `CCCCNc1cc(C(=O)O)cc(S(N)(=O)=O)c1Oc1ccccc1`, the Potency result is “inactive”.
As for `O=C1CCC(N2C(=O)c3ccccc3C2=O)C(=O)N1` (configuration not stated), the entry is “inactive”; as for `NCCc1ccc(O)c(O)c1`, “inactive”; as for `C1COC(NC(C2CC2)C2CC2)=N1`, “inactive”.
In the case of `O=c1n(CCCN2CCN(c3cccc(Cl)c3)CC2)nc2ccccn12` it was “inactive”.
In the case of `Nc1nc2c(ncn2COCCO)c(=O)[nH]1` it was “inactive”; in that of `N=c1nc(N2CCCCC2)cc(N)n1O`, “inactive”; in that of `NCCCC(N)(C(=O)O)C(F)F` (configuration not stated), “inactive”.
For `CC(=O)Oc1ccccc1C(=O)O`, the Potency entry was “inactive”.
With `NS(=O)(=O)c1cc2c(cc1Cl)NC=NS2(=O)=O`, the Potency result was “inactive”.
In the case of `O=C1CCc2cc(OCCCCc3nnnn3C3CCCCC3)ccc2N1`, the Potency result is “inactive”.
In the case of `N[C@@H]1CONC1=O` it was “inactive”; in that of `NC[C@H](O)c1ccc(O)c(O)c1`, “inactive”; in that of `CC(C[N+](C)(C)C)OC(N)=O` (configuration not stated), “inactive”.
Consider `CC(C)(Sc1ccc(CCN(CCCCC2CCCCC2)C(=O)NC2CCCCC2)cc1)C(=O)O`, for which the Potency result was “inactive”.
In the case of `NNCCc1ccccc1` it was “inactive”; in that of `OC(CN1CCC(Cc2ccc(F)cc2)CC1)c1ccc(Cl)cc1` (configuration not stated), 3.29 µM (active).
With `O=c1[nH]cnc2[nH]ncc12`, the Potency result was “inactive”.
In the case of `Cc1ccc(N(CC2=NCCN2)c2cccc(O)c2)cc1`, the Potency entry is “inactive”.
For `CC(C)C[C@H](NC(=O)[C@@H](O)[C@H](N)Cc1ccccc1)C(=O)O`, the Potency is 1.04 µM (active).
